# Compound activity (PubChem BioAssay)
# DT40 TDP1 no CPT: qHTS for Inhibitors of human tyrosyl-DNA phosphodiesterase 1 (TDP1): qHTS in cells in absence of CPT. DT40 Tdp1-/- hTDP1 cells, no CPT, ATP luminescence, 48 h. Potency, µM (doses to about 46.2 µM), for inactives: at the highest dose activity change, negative = growth inhibition, actives largely listed as inhibitors. 15% of 420,000 active; note: potency is the fitted concentration of half-maximal effect; nearly all actives have a fitted effect of over 55% in size
#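 Growth kinetics read by CellTiter-Glo luminescence after ≥48 hr at 37 °C. Cells: DT40 Tdp1-/- stably carrying human TDP1, 400 per well, compound exposure in the absence of CPT (DMSO vehicle).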
# RORgamma inh: inhibitors of mouse ROR gamma transcriptional activity; P51450; Drosophila S2 Gal4-RORgamma UAS-luciferase reporter, 20 h; Potency, µM (series often up to 53.6 µM), inactives show top-dose activity change, negative = inhibition, most hits filed as inhibitors; 5.4% of 310,000 active; AID 2551; note: potency is the fitted concentration of half-maximal effect; nearly all actives have a fitted effect of over 60% in size
# Target sequence (P51450 whole entry, looked up, the tested form may be a part): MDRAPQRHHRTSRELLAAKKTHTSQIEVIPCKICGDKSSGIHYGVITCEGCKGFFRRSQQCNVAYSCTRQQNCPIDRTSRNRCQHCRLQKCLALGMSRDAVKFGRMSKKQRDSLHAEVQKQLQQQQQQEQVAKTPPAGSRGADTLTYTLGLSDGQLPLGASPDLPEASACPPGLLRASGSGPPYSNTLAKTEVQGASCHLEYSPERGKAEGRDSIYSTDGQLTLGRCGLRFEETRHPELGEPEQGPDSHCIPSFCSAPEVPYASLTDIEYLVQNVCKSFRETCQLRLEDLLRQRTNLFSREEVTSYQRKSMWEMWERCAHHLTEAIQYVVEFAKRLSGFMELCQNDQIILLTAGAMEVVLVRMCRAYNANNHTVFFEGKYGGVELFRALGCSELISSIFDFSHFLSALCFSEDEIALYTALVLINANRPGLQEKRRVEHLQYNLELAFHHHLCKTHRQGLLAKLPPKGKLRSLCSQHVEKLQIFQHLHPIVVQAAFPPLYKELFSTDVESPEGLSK
#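 A Gal4/UAS one-hybrid system in insect cells: metallothionein-promoter Gal4–ROR gamma fusion plus Photinus luciferase reporter. Copper sulfate 700 uM final, 20 hr ambient incubation, luminescent detection after 10 min with reagent.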
# IL-1B inflam inh: blocks inflammasome-driven IL-1 beta release; THP-1 LPS/ATP IL-1B secretion, AlphaLISA, 16 h; active compounds read low; 4.7% of 360,000 active; activity change, % at 57.5 µM; AID 743279; in the data active = activity change below about -50%; inconclusive = mostly about -30% to -49%
#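 THP-1 cells pretreated 1 hr with compounds (up to 57.5 uM final), then stimulated with LPS (250 ng/mL final) plus ATP (1.25 mM final); secreted IL-1B measured by AlphaLISA after 16 hr, decreased signal indicating inhibition.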
# Gal4-VP16 FLuc: Gal4-VP16 reporter inhibition counter-screen; Drosophila S2 Gal4-VP16 UAS-luciferase, luminescence, 20 h; Potency, µM (titrated, usually from 53.6 µM), without a hit: top-dose activity, negative = inhibition, most hits filed as inhibitors; 3.5% of 310,000 active;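 note: Gal4-VP16 expression switched on by copper sulfate through the metallothionein promoter; potency is the fitted concentration of half-maximal effect; nearly all actives have a fitted effect of over 50% in size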
# DT40 TDP1 CPT: growth inhibition of DT40 Tdp1-/-;hTDP1 cells with camptothecin (screen for TDP1 inhibitors); chicken DT40 Tdp1-/-;hTDP1 cells + 20 nM CPT, ATP luminescence, 48 h; Potency, µM (highest dose often 46.2 µM), for the others: at the top dose activity change, negative = growth inhibition, usual class: inhibitors; 12% of 420,000 active; AID 686979; note: potency is the fitted concentration of half-maximal effect; nearly all actives have a fitted effect of over 55% in size
#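 Chicken DT40 Tdp1-/- cells stably complemented with human TDP1 were seeded at 400 cells/well in medium containing 20 nM camptothecin, exposed to pin-transferred compounds, and grown at 37 °C for at least 48 hr. Viability was read as ATP luminescence.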
# ELG1 repair inh: ELG1-dependent DNA repair inhibition; AID 504467; HEK293T ELG1-luciferase reporter, luminescence, 16 h; DNA damage induced by 5-fluorouridine; Potency, µM (highest dose often 46.1 µM), inactives show top-dose activity change, negative = inhibition, hits mostly inhibitors; 2.3% of 330,000 active; note: potency is the fitted concentration of half-maximal effect; nearly all actives have a fitted effect of over 55% in size
#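 DMSO vehicle served as the neutral condition. Each well held 2,000 cells given 5-fluorouridine plus compound; after 16 hr at 37 °C/5% CO2, ONE-Glo was added and luciferase measured 30 min later.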
# * = called active by the depositor; ? = inconclusive; nt = no result shown. Hits are enriched below; roughly 21% of the tested compounds scored in any of these assays. Unless noted, calls come from the whole dose curve; as a rule, active = well fitted curve in the direction sought with a large enough effect; inconclusive = small, poorly fitted or top-dose-only effect, or another doubt; inactive = no such curve, though single readings can be large; an effect the other way counts as inactive or inconclusive. % is set by controls: 0 for no effect and ±100 for the full control effect.
SMILES,DT40 TDP1 no CPT,RORgamma inh,IL-1B inflam inh,Gal4-VP16 FLuc,DT40 TDP1 CPT,ELG1 repair inh
O=C(NCC(=O)N1CC=C(c2ccccc2)CC1)c1ccc(F)cc1,?,nt,-3,nt,-4%,2%
COc1ccc(NC(=O)C2CCN(c3nc(C)cc(C)n3)CC2)cc1,-29%,-1%,11,-9%,-9%,-14%
O=C(O)C1CCN(C(=O)COc2ccc3c(c2)oc(=O)c2ccccc23)CC1,2%,-16%,-4,-4%,3%,12%
COc1cc(CN2CCN(Cc3ccco3)CC2)cc(OC)c1,-14%,1%,12,-7%,2%,1%
CCN(C(=O)CC(C)C)c1nnc(Cn2nnc3ccccc32)s1,21µM*,18%,0,?,?,8.2µM*
Cc1ccc(C)c(NC(=O)CN(C)C(=O)c2ccccn2)c1,1%,nt,13,nt,5%,nt
CCn1c(-c2ccccc2F)nc2cc(NC(C)=O)cc(C(=O)N3CCC[C@H]3C(=O)OC)c21,-3%,nt,nt,nt,2%,nt
Cn1c(SCC(=O)NC(=O)NCc2ccccc2)nnc1C(F)(F)F,-23%,nt,14,nt,-9%,-1%
O=C(C1CCC(CNS(=O)(=O)c2cccc3cccnc23)CC1)N1CCc2ccccc21 (stereo not given),18µM*,12%,-8,-14%,?,?
C/C(=N\NC(=O)c1cc(C)nc2ccccc12)c1ccco1,1%,-26%,18,4%,12%,-6%
Cc1nn(-c2ccccc2)c(N2CCCC2)c1/C=N/NC(=O)c1ccccc1O,?,10µM*,15,10µM*,?,-11%
CCOc1cc(CN2CCCC(C(=O)c3cccc(C(F)(F)F)c3)C2)ccc1O (stereo not given),26µM*,1%,-3,-5%,?,7%
CC[C@]12c3[nH]c4cc(-c5ccco5)ccc4c3CCN1C(=O)[C@@H](CC(=O)NCCCN(C)C)C[C@@H]2C(=O)N1CCN(C(=O)C2CC2)CC1,-4%,nt,11,nt,3%,14%
Cc1ccc(-c2nnc(N3CCN(C(=O)c4ccco4)CC3)c3ccccc23)cc1,?,-2%,-63*,?,21µM*,?
COc1cc(/C=N/N=C2/NC(=O)C(c3ccccc3)S2)ccc1O (stereo not given),0%,-1%,-12,-16%,4%,27%
COc1ccc(S(=O)(=O)NCC2CCC(C(=O)O)CC2)cc1 (stereo not given),8%,-13%,6,-5%,5%,3%
CCNc1ncc2nc(CCc3ccccc3)c(=O)n(-c3ccccc3)c2n1,?,-28%,nt,-8%,?,nt
Cc1cccc(-c2cnc(C(O)c3ccc(F)c(C)c3)[nH]2)c1 (stereo not given),?,nt,-9,nt,-19%,nt
CCCCNc1c(-c2cc3ccccc3o2)nc2nc(C)cc(C)n12,23µM*,nt,-10,nt,?,nt
CCn1c(NCc2cc(OC)ccc2OC)nc2ccccc21,?,-26%,-27,24%,-1%,?
OCC(O)/C=N/Nc1nc2ccccc2s1 (stereo not given),1%,24%,0,14%,12%,?
Cc1ccc(NC(=O)Cn2c(=O)c3cccn3c3ccccc32)cc1,0%,-13%,10,-3%,-14%,?
O=S(=O)(c1ccccc1)N1CCC2(CCCN(c3ncccn3)C2)CC1,?,4%,nt,7%,-4%,nt
COc1ccccc1N1CCN(S(=O)(=O)c2cc(-c3cc(C)no3)ccc2C)CC1,18µM*,nt,nt,nt,21µM*,nt
Cc1cc(-c2ccc(C)c(S(=O)(=O)NCCCN3CCCCCC3)c2)on1,-28%,-2%,-51*,5%,-24%,10%
SMILES,DT40 TDP1 no CPT,RORgamma inh,IL-1B inflam inh,Gal4-VP16 FLuc,DT40 TDP1 CPT,ELG1 repair inh
COCCn1c(-c2ccc(Br)cc2)csc1=Nc1cccnc1,18µM*,0%,-78*,-13%,16µM*,12µM*
Cc1ccc(OCCCCCCN2CCNCC2)cc1,21µM*,nt,-90*,nt,18µM*,nt
CCOC(=O)c1sc2nc(C)nc(Nc3ccc(OC)cc3)c2c1C,?,1%,23,-7%,4%,6%
CCc1ccc(CNC(=O)C2COc3ccc(OC)cc3C2)cc1 (stereo not given),-21%,nt,nt,nt,-19%,nt
COc1ccc(C)cc1N1C(=N)/C(=C2/Nc3ccccc3S2)C(c2ccccc2)C1=O (stereo not given),3.7µM*,2.5µM*,-11,8.9µM*,6.5µM*,?
N#Cc1ccc2ccn(CC(=O)NCc3ccccc3)c2c1,18µM*,?,0,-16%,?,?
CCOc1ccccc1N1CCN(C(=O)NCc2ccc(Cl)cc2)CC1,?,12%,-63*,-17%,-26%,?
CC(/C=N/NC(=O)c1cc(-c2cccnc2)nc2c1c(C)nn2-c1ccccc1)=C\c1ccccc1,13µM*,?,0,-3%,18µM*,5.8µM*
COc1ccc(-c2cc(C)no2)cc1S(=O)(=O)Nc1c(C)cc(C)cc1C,21µM*,nt,nt,nt,?,nt
Cc1c(C)n(Cc2ccccc2)c2ccc(C(=O)N3CCN(c4ccc(F)cc4)CC3)cc12,16µM*,nt,nt,nt,?,nt
O=C1CSC(=S)N1N=Cc1cccc2ccccc12,?,nt,9,nt,-27%,nt
O=C(Nc1cccc(S(=O)(=O)N2CCCCCC2)c1)c1ccc(Cl)nc1,15µM*,nt,?,nt,18µM*,21µM*
CCOC(=O)N1CCN(S(=O)(=O)N2CCCC(C(=O)NCCCN3CCCCC3)C2)CC1 (stereo not given),28%,-11%,0,4%,-7%,-10%
COc1ccc(/C=C2\SC(=S)N(CCC(=O)Nc3ccc(C(=O)O)cc3)C2=O)cc1OC,15%,-3%,8,-4%,-5%,9%
NC(=O)C1CCN(C2CC(=O)N(Cc3ccc(N4CCCC4=O)cc3)C2=O)CC1 (stereo not given),?,-24%,4,1%,26µM*,-1%
COC(=O)c1cnc(NC(=O)C2(C)CCN2C(=O)C(C)C)s1 (stereo not given),3%,nt,0,nt,-3%,nt
COc1cccc(-c2ccnc(-n3ncc(C(=O)NCC(C)(C)CN(C)C)c3C)n2)c1,4%,nt,nt,nt,7%,nt
Cn1c(SCC(=O)N/N=C/c2ccc([N+](=O)[O-])s2)nnc1-c1ccc(Cl)cc1,21µM*,?,?,18µM*,13µM*,?
O=C(NC(=S)Nc1cccc(F)c1)c1cccc([N+](=O)[O-])c1,-18%,1.6µM*,-3,6.3µM*,0%,21%
N#Cc1c(-c2ccccc2)cc(-c2ccccc2)nc1SCC(=O)Nc1ccc(Cl)cc1,-20%,nt,nt,nt,-2%,nt
NCCC[C@@H](CC(=O)N[C@@H]1CCNC[C@H]1C(=O)N[C@H](CC(=O)N[C@@H](CCC(=O)O)CC(=O)O)Cc1ccccc1)NC(=O)C[C@H](Cc1c[nH]c2ccccc12)NC(=O)[C@@H]1CNCC[C@H]1N,nt,7%,nt,-3%,nt,nt
CC(C)COC(=O)Nc1nnc(Cc2ccccc2)s1,9.2µM*,39%,32,2%,?,1%
